# This is part of a sample that, as a whole, favours compounds with a hit. Of some 83,000 tested, about 20% had one in any assay.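 Assay: single dose, 48 h. Readout: percent growth (0 = no net growth; negative = cell death). Active: <10.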 Unmarked numbers belong to inactive results. Calls of active or inactive are those of the source.
# Test system: IGROV1 ovarian
# Assay: NCI-60 one-dose screen, 48 h (100 = growth as untreated, 0 = no growth, -100 = all killed)
# Conditions: 10 µM
# Procedure: Growth inhibition of the IGROV1 human tumor cell line is measured as a screen for anti-cancer activity. Cells are grown in 96 well plates and exposed to the test compound for 48 hours. Compounds are tested at a single concentration, which is 10^-5 M for most compounds. The reported endpoint is percent growth (GI% or GIPRCNT), where numbers from 0 - 100% represent growth inhibition, and numbers from -100% - 0 represent cell death. For example, a value of 40 represents 60% growth inhibition. A value of 0 means no net growth occurred over the course of the experiment. A value of -40 indicates 40% of cells at the beginning of the experiment died by the end of the experiment. A value of -100 means all cells are dead at the end of the experiment.
# NCI-60 Human Tumor Cell Lines Screen was performed using the standard one-dose NCI protocol, which is described in more detail at https://dtp.cancer.gov/discovery_development/nci-60/default.htm.
# Compounds with GIPRCNT values below 10 were considered active. Activity score was based on GIPRCNT using the following formula: […]
# Score is 0 for GIPRCNT values of 100 or above, 50 for GIPRCNT values of 0, and 100 for GIPRCNT values of -100.
row,SMILES,growth
1,C/C(=N\Nc1nc2ccccc2s1)c1ccncn1,-22.2% (active)
2,O=[P@@]1(c2ccccc2)O[C@H](COCc2ccccc2)[C@@H](OCc2ccccc2)[C@H](OCc2ccccc2)[C@H]1O,78.3%
3,COc1ccc(N2C(=O)C3c4[nH]c5ccc(OCc6ccccc6)cc5c4C4CCC(C(C)C)CC4C3C2=O)cc1 (stereo not given),59.6%
4,Cc1ccc(NC(=O)Nc2nc3ccccc3s2)cc1NC(=O)Nc1nc2ccccc2s1,53.6%
5,CCCCCCCCCCCCCCCCCC(=O)OCCCCCCC,111%
6,COc1cc(Cc2cc(-c3ccc(Cl)cc3)n[nH]c2=O)ccc1O,112%
7,COc1ccc(NC(=O)Cc2nc3nc4sc(C)c(C)c4c(=O)n3[nH]2)cc1,101%
8,Cc1cc(Cc2cc(C)c(O)c(C)c2)cc(C)c1O,45.2%
9,COc1cc2c(cc1OCCCCCCN1CCN(CC(=O)Nc3ccc(Cl)cc3C(=O)c3ccccc3Cl)CC1)N=CC1CCCN1C2=O (stereo not given),-79% (active)
10,COc1ccc([N+](=O)[O-])c(C(=O)O)c1,108%
11,ClC(Cl)(Cl)c1nc2nccnc2[nH]1,103%
12,CCc1ccc2c(c1)N(CCO)C1=C(C(=O)OC1)C2c1cc(OC)c(OC)c(OC)c1 (stereo not given),10.1%
13,CN(C)CCOc1nc2ccccc2c2c1-c1ccc(Cl)cc1C2=O,-27.9% (active)
14,CN(C)c1ccc(N=C2C=CC(=O)c3ccccc32)cc1,88.6%
15,Nc1ccc2cc(S(=O)(=O)O)cc(O)c2c1N=Nc1ccc(F)cc1,120%
16,CCOCCOCCOCCOCCOCCOCCOCCOCCOCCO (tested in a mixture with another compound),30.2%
17,Cc1ccc(NC(=O)CSc2nc3ccccc3c(=O)n2CCc2ccccc2)c(C(=O)O)c1,94.1%
18,COc1ccc(-c2cc(/C=C/C(=O)c3cc(OC)c(OC)c(OC)c3)[nH]n2)cc1OC,-9.4% (active)
19,COC(=O)C(C(C[N+](=O)[O-])c1ccccc1)=P(c1ccccc1)(c1ccccc1)c1ccccc1 (stereo not given),66%
20,N#CCCN1C/C(=C/c2ccc(Br)cc2)C(=O)/C(=C/c2ccc(Br)cc2)C1,-69.1% (active)

row,SMILES,growth
1,O=C1/C(=C\c2ccc(Br)cc2)CN(C(=O)c2ccccc2F)C/C1=C\c1ccc(Br)cc1,-31.4% (active)
2,COc1cc(C(=C2O[C@@H]([C@H]3COC(C)(C)O3)[C@H]3OC(C)(C)O[C@@H]23)c2cc(OC)c(OC)c(OC)c2)cc(OC)c1OC,137%
3,CC[C@H](C)C(=O)O[C@H]1CCC=C2C=C[C@H](C)C(CCC3C[C@@H](O)CC(=O)O3)[C@H]21 (stereo not given in full),42.5%
4,COc1cccc(Cn2c(-c3nonc3N)nc3ccccc32)c1,28.1%
5,COc1ccc2c(c1)N(CCO)C1=C(C(=O)OC1)C2c1ccccc1 (stereo not given),43.3%
6,COc1ccc2c(c1)[n+]([O-])c(C#N)c(NC(=O)c1ccco1)[n+]2[O-],118%
7,CC12O[C@H](C[C@@H](O)[C@H]1O)n1c3ccccc3c3c4c(c5c6ccccc6n2c5c31)C(=O)N(CCCN)C4=O,17.9%
8,COc1cc(-c2nc(-c3nnc(-c4ccccc4Cl)o3)c3ccccn23)cc(OC)c1OC,111%
9,O=C(Nc1cccc(-n2cc(-c3ccncc3)c(-c3ccc(O)c(Cl)c3)n2)c1)c1ccc(N2CCOCC2)c(C(F)(F)F)c1,64.8%
10,COc1ccc(-c2ccc(-c3ccc(C(=N)N)cn3)o2)cc1,75.2%
11,O=C(Nc1ccncc1)C(=O)c1cn(S(=O)(=O)c2ccc(F)cc2)c2ccccc12,26.8%
12,O=C1OCC2=C1C(c1cccc(Cl)c1)c1cc3c(cc1N2CCO)OCCO3 (stereo not given),22.2%
13,c1ccc(CP(Cc2ccccc2)c2ccccc2)cc1,78.6%
14,O=C(Nc1cccc(-n2cc(-c3ccncc3)c(-c3cc(O)cc(Cl)c3)n2)c1)c1cc(C(F)(F)F)cc(C(F)(F)F)c1,73%
15,Cc1cc(N(CCCNc2ccnc3cc(Cl)ccc23)Cc2cccs2)nc(Cl)n1,50.8%
16,COc1cc(-c2cc(/C=C/C(=O)c3ccc(N)cc3)[nH]n2)cc(OC)c1OC,18.1%
17,COc1ccccc1CNCCN1C(=O)c2ccc3c4c(ccc(c24)C1=O)C(=O)N(CCNCc1ccccc1OC)C3=O,-72.5% (active)
18,CCN(CCCCCCN1CC(=O)N(CCCCCCN(CC)Cc2ccccc2OC)CC1=O)Cc1ccccc1OC,61.1%
19,CCCCCCCNc1nc(C=O)ncc1-c1ccc(C(F)(F)F)cc1,89.8%
20,NC(=O)SCC(=O)Nc1ccc(S(N)(=O)=O)cc1,112%

# Source: PubChem BioAssay (NCI)
